# Test results as given in the supplement of paper PMC8728848.
# Only a selection was taken, and the strongest signals are over-represented in it overall.
# B1: Cohesin-hLangerin (Homo sapiens) (protein)
# chain: LDDLDAVRIKVDTVNAKPGDTVRIPVRFSGIPSKGIANCDFVYSYDPNVLEIIEIEPGDIIVDPNPDKSFDTAVYPDRKIIVFLFAEDSGTGAYAITKDGVFATIVAKVKEGAPNGLSVIKFVEVGGFANNDLVEQKTQFFDGGANVGDTTEPATPTTPVTTPTTTDDLDAASYPRFMGTISDVKTNVQLLKGRVDNISTLDSEIKKNSDGMEAAGVQIQMVNESLGYVRSQFLKLKTSVEKANAQIQILTRSWEEVSTLNAQIPELKSDLEKASALNTKIRALQGSLENMSKLLKRQNDILQVVSQGWKYFKGNFYYFSLIPKTWYSAEQFCVSRNSHLTSVTSESEQEFLYKTAGGLIYWIGLTKAGMEGDWSWVDDTPFNKVQSARFWIPGEPNNAGNNEHCGNIKAPSLQAWNDAPCDKTFLFICKRPYVPSEPHHHHHH
# Assays:
# Experiment in all cases: glycan array binding signal (z-score within array); higher = stronger binding
# Conditions in all cases: glycan notation: IUPAC condensed, linker removed
# [1] = molecular target: Fuc(a1-2)Gal(b1-3)[Fuc(a1-4)]GlcNAc(b1-2)Man(a1-3)[Fuc(a1-2)Gal(b1-3)[Fuc(a1-4)]GlcNAc(b1-2)Man(a1-6)]Man(b1-4)GlcNAc(b1-4)[Fuc(a1-6)]GlcNAc(b1-4)[Fuc(a1-6)]GlcNAc
# In short: (§1)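 Negative Z-scores can be read as non-binding. The Z-score is calculated within each array and then averaged across arrays of one protein sequence at different concentrations or buffers and across linkers. Arrays, 3228 in all, were curated from the Consortium for Functional Glycomics database and kept only where the protein sequence was available.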
# Fuc(a1-2)Gal6S(b1-4)Glc = molecular target: Fuc(a1-2)Gal6S(b1-4)Glc
# In short: as §1
# [2] = molecular target: Fuc(a1-2)[Gal(a1-3)]Gal(b1-3)GlcNAc(b1-2)Man(a1-3)[Fuc(a1-2)[Gal(a1-3)]Gal(b1-3)GlcNAc(b1-2)Man(a1-6)]Man(b1-4)GlcNAc(b1-4)[Fuc(a1-6)]GlcNAc
# In short: as §1
# [3] = molecular target: Fuc(a1-2)[Gal(a1-3)]Gal(b1-3)GlcNAc(b1-6)GalNAc
# In short: as §1
# [4] = molecular target: Fuc(a1-2)[Gal(a1-3)]Gal(b1-4)GlcNAc(b1-2)Man(a1-3)[Fuc(a1-2)[Gal(a1-3)]Gal(b1-4)GlcNAc(b1-2)Man(a1-6)]Man(b1-4)GlcNAc(b1-4)[Fuc(a1-6)]GlcNAc
# In short: as §1
# [5] = molecular target: Fuc(a1-2)[Gal(a1-3)]Gal(b1-4)GlcNAc(b1-3)[Fuc(a1-2)[Gal(a1-3)]Gal(b1-4)GlcNAc(b1-6)]GalNAc
# In short: as §1
# [6] = molecular target: Fuc(a1-2)[Gal(a1-3)]Gal(b1-4)GlcNAc(b1-6)GalNAc
# In short: as §1
# [7] = molecular target: Fuc(a1-2)[Gal(a1-4)]Gal(b1-4)GlcNAc
# In short: as §1
# [8] = molecular target: Fuc(a1-2)[GalNAc(a1-3)]Gal(b1-3)GalNAc(a1-3)[Fuc(a1-2)]Gal(b1-4)GlcNAc
# In short: as §1
# [9] = molecular target: Fuc(a1-2)[GalNAc(a1-3)]Gal(b1-3)GlcNAc(b1-2)Man(a1-3)[Fuc(a1-2)[GalNAc(a1-3)]Gal(b1-3)GlcNAc(b1-2)Man(a1-6)]Man(b1-4)GlcNAc(b1-4)[Fuc(a1-6)]GlcNAc
# In short: as §1
# [10] = molecular target: Fuc(a1-3)[Gal(b1-4)]GlcNAc(b1-3)Gal(b1-4)[Fuc(a1-3)]GlcNAc
# In short: as §1
# [11] = molecular target: Fuc(a1-3)[Gal(b1-4)]GlcNAc(b1-3)Gal(b1-4)[Fuc(a1-3)]GlcNAc(b1-3)Gal(b1-4)[Fuc(a1-3)]GlcNAc
# In short: as §1
# [12] = molecular target: Gal(b1-3)GalNAc(a1-3)[Fuc(a1-2)]Gal(b1-4)Glc
# In short: as §1
# [13] = molecular target: Gal(b1-3)GlcNAc(b1-2)Man(a1-3)[Gal(b1-3)GlcNAc(b1-2)Man(a1-6)]Man(b1-4)GlcNAc(b1-4)[Fuc(a1-6)]GlcNAc
# In short: as §1
# [14] = molecular target: Gal(b1-3)GlcNAc(b1-2)Man(a1-3)[GlcNAc(b1-4)][Gal(b1-3)GlcNAc(b1-2)Man(a1-6)]Man(b1-4)GlcNAc(b1-4)GlcNAc
# In short: as §1
# [15] = molecular target: Gal(b1-3)GlcNAc(b1-2)[Gal(b1-3)GlcNAc(b1-6)]Man(a1-6)[Gal(b1-3)GlcNAc(b1-2)Man(a1-3)]Man(b1-4)GlcNAc(b1-4)GlcNAc
# In short: as §1
# [16] = molecular target: Gal(b1-3)GlcNAc(b1-3)Gal(b1-4)GlcNAc(b1-3)Gal(b1-4)GlcNAc(b1-2)[Gal(b1-3)GlcNAc(b1-3)Gal(b1-4)GlcNAc(b1-3)Gal(b1-4)GlcNAc(b1-6)]Man(a1-6)[Gal(b1-3)GlcNAc(b1-3)Gal(b1-4)GlcNAc(b1-3)Gal(b1-4)GlcNAc(b1-2)Man(a1-3)]Man(b1-4)GlcNAc(b1-4)[Fuc(a1-6)]GlcNAc
# In short: as §1
# Gal(b1-4)Glc = molecular target: Gal(b1-4)Glc
# In short: as §1
# [17] = molecular target: Gal(b1-4)GlcNAc(b1-2)Man(a1-3)Man(b1-4)GlcNAc(b1-4)GlcNAc
# In short: as §1
# [18] = molecular target: Gal(b1-4)GlcNAc(b1-2)Man(a1-3)[Gal(b1-4)GlcNAc(b1-2)Man(a1-6)][GlcNAc(b1-4)]Man(b1-4)GlcNAc(b1-4)[Fuc(a1-6)]GlcNAc
# In short: as §1
# [19] = molecular target: Gal(b1-4)GlcNAc(b1-3)Gal(b1-3)GlcNAc
# In short: as §1
# [20] = molecular target: Gal(b1-4)GlcNAc(b1-3)Gal(b1-4)GlcNAc(b1-2)[Gal(b1-4)GlcNAc(b1-3)Gal(b1-4)GlcNAc(b1-6)]Man(a1-6)[Gal(b1-4)GlcNAc(b1-3)Gal(b1-4)GlcNAc(b1-2)Man(a1-3)]Man(b1-4)GlcNAc(b1-4)GlcNAc
# In short: as §1
# [21] = molecular target: Gal(b1-4)GlcNAc(b1-3)Gal(b1-4)GlcNAc(b1-3)Gal(b1-4)GlcNAc(b1-3)Gal(b1-4)GlcNAc(b1-3)Gal(b1-4)GlcNAc(b1-2)[Gal(b1-4)GlcNAc(b1-3)Gal(b1-4)GlcNAc(b1-3)Gal(b1-4)GlcNAc(b1-3)Gal(b1-4)GlcNAc(b1-3)Gal(b1-4)GlcNAc(b1-6)]Man(a1-6)[Gal(b1-4)GlcNAc(b1-3)Gal(b1-4)GlcNAc(b1-3)Gal(b1-4)GlcNAc(b1-3)Gal(b1-4)GlcNAc(b1-3)Gal(b1-4)GlcNAc(b1-2)Man(a1-3)]Man(b1-4)GlcNAc(b1-4)[Fuc(a1-6)]GlcNAc
# In short: as §1
# [22] = molecular target: Gal(b1-4)GlcNAc(b1-3)GalNAc
# In short: as §1
# Gal3S4S(b1-4)GlcNAc = molecular target: Gal3S4S(b1-4)GlcNAc
# In short: as §1
# Gal6S(b1-3)GlcNAc6S = molecular target: Gal6S(b1-3)GlcNAc6S
# In short: as §1
# Gal6S(b1-4)Glc6S = molecular target: Gal6S(b1-4)Glc6S
# In short: as §1
# Gal6S(b1-4)GlcNAc = molecular target: Gal6S(b1-4)GlcNAc
# In short: as §1
# Gal6S(b1-4)GlcNAc6S = molecular target: Gal6S(b1-4)GlcNAc6S
# In short: as §1
# [23] = molecular target: GlcNAc(a1-4)Gal(b1-4)GalNAc
# In short: as §1
# [24] = molecular target: GlcNAc(b1-2)[GlcNAc(b1-4)]Man(a1-3)[GlcNAc(b1-4)][GlcNAc(b1-2)[GlcNAc(b1-6)]Man(a1-6)]Man(b1-4)GlcNAc(b1-4)[Fuc(a1-6)]GlcNAc
# In short: as §1
# [25] = molecular target: GlcNAc(b1-3)Gal(b1-4)GlcNAc(b1-2)Man(a1-3)[GlcNAc(b1-3)Gal(b1-4)GlcNAc(b1-2)Man(a1-6)]Man(b1-4)GlcNAc(b1-4)GlcNAc
# In short: as §1
# [26] = molecular target: GlcNAc(b1-3)Gal(b1-4)GlcNAc(b1-3)Gal(b1-4)GlcNAc(b1-2)[GlcNAc(b1-3)Gal(b1-4)GlcNAc(b1-3)Gal(b1-4)GlcNAc(b1-6)]Man(a1-6)[GlcNAc(b1-3)Gal(b1-4)GlcNAc(b1-3)Gal(b1-4)GlcNAc(b1-2)Man(a1-3)]Man(b1-4)GlcNAc(b1-4)[Fuc(a1-6)]GlcNAc
# In short: as §1
# [27] = molecular target: Man(a1-2)Man(a1-2)Man(a1-6)[Man(a1-3)]Man
# In short: as §1
# [28] = molecular target: Man(a1-2)Man(a1-3)[Man(a1-2)Man(a1-6)]Man(a1-6)[Man(a1-2)Man(a1-2)Man(a1-3)]Man
# In short: as §1
# [29] = molecular target: Man(a1-2)Man(a1-3)[Man(a1-6)]Man(a1-6)[Man(a1-2)Man(a1-3)]Man(b1-4)GlcNAc(b1-4)GlcNAc
# In short: as §1
# [30] = molecular target: Man(a1-2)Man(a1-6)[Man(a1-3)]Man(a1-6)[Man(a1-2)Man(a1-2)Man(a1-3)]Man(b1-4)GlcNAc(b1-4)GlcNAc
# In short: as §1
# Neu5Ac(a2-3)Gal = molecular target: Neu5Ac(a2-3)Gal
# In short: as §1
# [31] = molecular target: Neu5Ac(a2-3)Gal(b1-3)GlcNAc(b1-3)GalNAc
# In short: as §1
# [32] = molecular target: Neu5Ac(a2-3)Gal(b1-3)[Fuc(a1-4)]GlcNAc(b1-3)Gal(b1-4)[Fuc(a1-3)]GlcNAc
# In short: as §1
# [33] = molecular target: Neu5Ac(a2-3)Gal(b1-4)GlcNAc(b1-2)[Neu5Ac(a2-3)Gal(b1-4)GlcNAc(b1-6)]Man(a1-6)[Neu5Ac(a2-3)Gal(b1-4)GlcNAc(b1-2)Man(a1-3)][GlcNAc(b1-4)]Man(b1-4)GlcNAc(b1-4)GlcNAc
# In short: as §1
# [34] = molecular target: Neu5Ac(a2-3)Gal(b1-4)[Fuc(a1-3)]GlcNAc(b1-3)GalNAc
# In short: as §1
# [35] = molecular target: Neu5Ac(a2-8)Neu5Ac(a2-3)Gal(b1-3)GalNAc(b1-4)[Neu5Ac(a2-3)]Gal(b1-4)Glc
# In short: as §1
# [36] = molecular target: Neu5Ac(b2-6)Gal(b1-4)GlcNAc
# In short: as §1
# [37] = molecular target: Neu5Gc(a2-8)Neu5Ac(a2-3)Gal(b1-4)GlcNAc
# In short: as §1
# [38] = molecular target: Neu5Gc(a2-8)Neu5Gc(a2-6)Gal(b1-4)GlcNAc
# In short: as §1
binder,measurement,setting,value
B1,glycan array binding signal (z-score),[1],0.805
same,glycan array binding signal (z-score),Fuc(a1-2)Gal6S(b1-4)Glc,-0.399
same,glycan array binding signal (z-score),[2],3.97
same,glycan array binding signal (z-score),[3],-0.238
same,glycan array binding signal (z-score),[4],3.4
same,glycan array binding signal (z-score),[5],1.3
same,glycan array binding signal (z-score),[6],-0.388
same,glycan array binding signal (z-score),[7],-0.301
same,glycan array binding signal (z-score),[8],-0.411
same,glycan array binding signal (z-score),[9],2.27
same,glycan array binding signal (z-score),[10],-0.026
same,glycan array binding signal (z-score),[11],-0.424
same,glycan array binding signal (z-score),[12],-0.311
same,glycan array binding signal (z-score),[13],0.003
same,glycan array binding signal (z-score),[14],4.37
same,glycan array binding signal (z-score),[15],4.81
same,glycan array binding signal (z-score),[16],5.37
same,glycan array binding signal (z-score),Gal(b1-4)Glc,-0.309
same,glycan array binding signal (z-score),[17],-0.352
same,glycan array binding signal (z-score),[18],-0.449
same,glycan array binding signal (z-score),[19],-0.419
same,glycan array binding signal (z-score),[20],3.41
same,glycan array binding signal (z-score),[21],0.332
same,glycan array binding signal (z-score),[22],-0.438
same,glycan array binding signal (z-score),Gal3S4S(b1-4)GlcNAc,-0.417
same,glycan array binding signal (z-score),Gal6S(b1-3)GlcNAc6S,5.12
same,glycan array binding signal (z-score),Gal6S(b1-4)Glc6S,4
same,glycan array binding signal (z-score),Gal6S(b1-4)GlcNAc,3.76
same,glycan array binding signal (z-score),Gal6S(b1-4)GlcNAc6S,4.85
same,glycan array binding signal (z-score),[23],-0.401
same,glycan array binding signal (z-score),[24],-0.2
same,glycan array binding signal (z-score),[25],-0.336
same,glycan array binding signal (z-score),[26],4.94
same,glycan array binding signal (z-score),[27],5.38
same,glycan array binding signal (z-score),[28],6.69
same,glycan array binding signal (z-score),[29],-0.429
same,glycan array binding signal (z-score),[30],6.34
same,glycan array binding signal (z-score),Neu5Ac(a2-3)Gal,-0.391
same,glycan array binding signal (z-score),[31],-0.31
same,glycan array binding signal (z-score),[32],3.62
same,glycan array binding signal (z-score),[33],-0.447
same,glycan array binding signal (z-score),[34],0.356
same,glycan array binding signal (z-score),[35],-0.417
same,glycan array binding signal (z-score),[36],-0.412
same,glycan array binding signal (z-score),[37],-0.431
same,glycan array binding signal (z-score),[38],-0.412
